Only some compounds are listed: those with a hit (about 3% of all), similar ones and a draw of the others.
PLK1 PBD inh: blocks phosphopeptide binding to human PLK1 polo-box domain. P53350. Plk1 PBD binding of FITC phosphopeptide, fluorescence polarization. Potency, µM, for the others: max response, negative = inhibition, hits mostly inhibitors. 360,000 tested, 2.8% active. AID 720504; further: series mostly up to about 57 µM; on the % scale 0 is the no-effect control and ±100 the full control effect; nearly all actives have a fitted effect of over 65% in size
PTAP TSG101 blk: blocks PTAP/TSG101 interaction to inhibit HIV-1 budding; 340,000 tested, under 10 active; Potency, µM (highest dose often 115 µM), without a hit: at the highest dose activity change, negative = inhibition, hits mostly inhibitors; AID 493005; Fluorescence polarization, FITC-PTAP peptide / Tsg101 binding; Q99816; active means well fitted inhibition curve with a large enough effect in the main read-out, with a control signal flat, not every such curve was filed as active; inconclusive means small, poorly fitted or top-dose-only effect, or effect the other way, or a change in a side signal; inactive means no such curve, though single readings can be large or run the other way; further: % of control where 0% means no effect
Target sequence (Q99816 whole entry, looked up): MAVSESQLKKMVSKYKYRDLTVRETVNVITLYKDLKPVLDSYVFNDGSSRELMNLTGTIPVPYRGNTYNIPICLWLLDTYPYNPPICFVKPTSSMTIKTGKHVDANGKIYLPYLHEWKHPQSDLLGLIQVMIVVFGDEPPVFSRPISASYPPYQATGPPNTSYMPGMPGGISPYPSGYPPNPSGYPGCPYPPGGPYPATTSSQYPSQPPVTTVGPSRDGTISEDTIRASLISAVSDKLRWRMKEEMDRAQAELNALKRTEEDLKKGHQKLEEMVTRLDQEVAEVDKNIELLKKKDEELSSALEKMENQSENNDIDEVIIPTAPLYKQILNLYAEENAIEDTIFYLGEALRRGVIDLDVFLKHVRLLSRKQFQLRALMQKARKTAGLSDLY
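Compounds were pin-transferred onto Tsg101 binding domain (10 uM final) in HEPES pH 7.5 buffer, then FITC-PTAP peptide was added at 50 nM final. After 20 min at RT, polarization reported peptide displacement across a qHTS concentration series.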
VDR inh: vitamin D3 receptor (human) inhibition. Potency, µM, for inactives: max response, negative = inhibition, usual class: inhibitors. AID 504847. VDR-SRC2-3 peptide fluorescence polarization, 2 h. 400,000 tested, 0.93% active; further: on the % scale 0 is the no-effect control and ±100 the full control effect
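Compounds are added to VDR with labelled SRC2-3 coactivator peptide and held 2 h at room temperature. Inhibition of the VDR–peptide interaction is then read as a change in fluorescence polarization.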
USP1-UAF1 inh: USP1/UAF1 (human) deubiquitinase inhibition. 390,000 tested, 0.23% active. O94782. Potency, µM (top dose mostly 57.1 µM), without a hit: at the top dose activity change, negative = inhibition, actives largely listed as inhibitors. recombinant USP1/UAF1, Ub-Rhodamine cleavage fluorescence; further: on the % scale 0 is the no-effect control and ±100 the full control effect; nearly all actives have a fitted effect of over 60% in size
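In this screen, compounds sit with the deubiquitinase complex (1nM) for 15 min at room temperature before Ub-Rho is added at 150nM final. Fluorescence rise is then followed for 6 reads every 60 seconds.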
GCN5L2 inh: blocks human GCN5L2 histone acetyltransferase. AID 504327. GCN5L2 HAT assay, ThioGlo1 CoA-SH fluorescence. 390,000 tested, 0.21% active. Potency, µM (top dose mostly 58.9 µM), for inactives: at the highest dose activity change, negative = inhibition, hits mostly inhibitors; further: on the % scale 0 is the no-effect control and ±100 the full control effect
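Free CoA generated was detected with ThioGlo1 (50uM) fluorescence at Ex340nm/Em540nm, read immediately and after 20 min at room temperature. Enzyme, 20 nM in HEPES pH 7.5 buffer, saw compounds 15 min before adding 75uM H3(1-25) peptide and 70uM acetyl-CoA.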
* marks the source's active call; other numbers are inactive results; u = inconclusive; x = no result given; ! = not active in a repeat. Unless noted, the call rests on the fitted dose curve; in most records, active means well fitted curve in the direction sought with a large enough effect; inconclusive means small, poorly fitted or top-dose-only effect, or another doubt; inactive means no such curve, though single readings can be large; an effect the other way counts as inactive or inconclusive. Potency means the concentration at half of the fitted maximal effect.

SMILES	PLK1 PBD inh	PTAP TSG101 blk	VDR inh	USP1-UAF1 inh	GCN5L2 inh
COc1ccccc1-c1cc(C(=O)Nc2sc3c(c2C#N)CCC(C)C3)c2ccccc2n1 (stereo unspecified)	26.7µM*	0.1%	-7.4%	-4.8%	-13.9%
Cc1oc(/N=C/c2cccc3ccccc23)c(C#N)c1C	23.8µM*	-5.6%	u	-20.1%	-2.4%
CCOC(=O)C(Oc1ccc2c(-c3ccccc3)cc(=O)oc2c1C)c1ccccc1 (stereo unspecified)	3.5%	-1.1%	u	-19.4%	u
CC1(C)OC(=O)C2(Cc3cc([N+](=O)[O-])ccc3N3CCCCC32)C(=O)O1 (stereo unspecified)	x	x	-10.4%	x	x
CCOC(=O)c1ccccc1NC(=O)COC(=O)CCC(=O)c1ccc(C)cc1	2.1%	-0.3%	4.0%	-16.2%	-10.6%
Cc1sc(NC(=S)NC(=O)c2ccccc2)c(C#N)c1C	11.9µM*	0.1%	-14.5%	-12.3%	x
COc1ccc(-c2nn(-c3ccccc3)cc2/C=C2/SC(=S)N(CCC(=O)O)C2=O)cc1	21.2µM*	14.2%	u	-19.1%	u
CCOC(=O)c1cc2c(=O)n3ccccc3nc2n(Cc2ccco2)c1=NC(=O)c1ccccc1OC	-11.5%	-3.1%	56.2µM*!	-6.8%	-5.2%
Cc1ccc(C(=O)NN2C(=O)CSC2=S)cc1	-5.1%	-3.5%	-2.4%	-4.9%	8.3%
NS(=O)(=O)c1ccc(NC(=S)NCc2ccccc2)cc1	11.9µM*	-3.4%	u	-9.2%	1.4%
Oc1c(CN2CCOCC2)cc(CN2CCOCC2)c(O)c1O	1.68µM*	-6.0%	20µM*	u	x
O=C(Nc1nc(=O)n(C(=O)c2cccc(C(F)(F)F)c2)s1)c1ccccc1	16.8µM*	-11.6%	14.1µM*	u	-0.1%
COc1cc(C(=O)CCN2CCC(c3ccccc3)C2)cc(OC)c1OC (stereo unspecified)	26.7µM*	-1.9%	u	-5.0%	-4.6%
O=C(NC(=S)N1CCN(C/C=C/c2ccccc2)CC1)c1ccco1	-8.4%	-2.1%	-15.0%	-20.4%	-2.4%
Cc1ccc(C)c(C(=O)c2c(N)c(-c3nc(-c4ccc5c(c4)OCO5)cs3)c3ccccn23)c1	x	x	8.3%	-8.4%	-7.9%
COc1cc(NS(=O)(=O)c2ccc(NC(=S)NC(=O)/C=C/c3ccco3)cc2)ncn1	13.4µM*	-7.0%	11.0%	-18.5%	-5.2%
Cc1[nH]c2ccc(Br)cc2c(=S)c1C/C=C/Cl	23.8µM*	-3.1%	u	-11.3%	-1.9%
Cc1nc(N(C)C)c2sc(=S)n(-c3ccccc3)c2n1	26.7µM*	-1.1%	-14.1%	-13.5%	-9.8%
O=C(O)c1cccc(-n2cccc2/C=C/[N+](=O)[O-])c1	6.7µM*	-7.7%	u	-21.6%	-25.6%
N#C/C(=C\c1cccn1S(=O)(=O)c1ccccc1)S(=O)(=O)c1ccc(F)cc1	-3.2%	x	x	x	x
CCC1CCc2nc3sc(C(=O)Nc4ccc(C)cc4)c(N)c3cc2C1 (stereo unspecified)	x	x	6.0%	-3.9%	1.5%
CC(=O)N(c1ccccc1)C1SC(=O)N(c2ccccc2)C1=O (stereo unspecified)	21.2µM*	-2.6%	16.6%	u	-4.6%
COC(=O)c1ccc(Cn2cc([N+](=O)[O-])cn2)cc1	-4.3%	-7.6%	12.2%	-19.1%	-8.1%
CC(C)/C=C(/C(=O)c1ccc(Cl)cc1Cl)n1cncn1	-25.7%	0.5%	u	-0.8%	18.1%
Nc1nc(-c2ccc3c(c2)CCCC3)c(CC(=O)O)s1	-25.7%	-1.2%	-28.6%	-13.3%	-5.7%
SMILES	PLK1 PBD inh	PTAP TSG101 blk	VDR inh	USP1-UAF1 inh	GCN5L2 inh
Cc1cc(Cl)c2oc(C(=O)N(C)CCc3cnn(C)c3)c(C)c2c1	23.8µM*	-4.5%	-27.4%	-25.6%	-3.0%
O=C(c1ccco1)N1CCN(C/C=C/c2ccccc2)CC1	29.9µM*	-4.8%	-10.2%	4.1%	-1.9%
Cn1c(=O)c([N+](=O)[O-])c(NCCCn2ccnc2)c2ccccc21	-1.1%	-0.4%	2.3%	-25.8%	1.1%
NC(=O)N/N=C/c1c(F)cccc1F	-6.7%	-4.8%	-15.4%	4.1%	-5.8%
O=C(c1cnccn1)N1CCC2(CCCN(c3ccc(-c4ccccc4)cc3)C2)CC1	x	x	u	x	-17.5%
NS(=O)(=O)c1cccc(NC(=O)c2cccs2)c1	13.4µM*	-5.2%	25.1µM*	u	-9.3%
O=C(Nc1ccccc1)c1ccc(COc2ccccc2)cc1	29.9µM*	-2.7%	u	-16.3%	-3.1%
Cc1cc(C)c(S(=O)(=O)NCc2ccc3c(c2)CCN3C(=O)c2ccccc2)c(C)c1	x	x	0.5%	-11.5%	-7.4%
COCOc1c2c(c(OCOC)c3c(OCOC)cccc13)/C(=N/NS(C)(=O)=O)C1=C2CCCC1	x	x	-13.4%	x	x
C=C[C@]1(C)C=C2CCC3[C@](C)(CCC[C@@]3(C)C(=O)O)C2CC1 (stereo partly specified)	23.8µM*	-8.5%	-12.1%	-10.4%	-27.4%
COC(=O)NC(c1ccccc1)c1c[nH]c2ccccc12 (stereo unspecified)	x	x	-18.9%	x	x
COc1cc(/C=C2\C(=N)N3N=C(N4CCOCC4)SC3=NC2=O)ccc1OC(=O)c1ccccc1	26.7µM*	-6.1%	u	-3.3%	-29.7%
CCC(=O)c1ccc(N2CCC(C)CC2)c(F)c1	-10.5%	-1.7%	-5.8%	-7.4%	-4.2%
CCSc1n[nH]c2nc3c(c(=O)n12)C1(CCCC1)Cc1ccccc1-3	21.2µM*	-3.7%	-2.1%	-2.5%	-3.6%
CC(C)(C)c1cc(/C=C(\C#N)C(N)=S)cc(C(C)(C)C)c1O	x	x	35.5µM*	x	-10.9%
O=C1NC(c2cccs2)Nc2ccccc21 (stereo unspecified)	2.67µM*	-2.1%	-18.5%	-10.7%	-7.1%
CC(C)=CCn1cnc2c1C(NOCc1ccccc1)=NCN2	x	x	-8.4%	x	x
COc1ccccc1CNc1nc(C)c(C(C)=O)s1	15µM*	0.1%	-4.8%	-24.8%	0.0%
O=C(O)CN1C(=O)/C(=C\c2cccc(OC(=O)c3ccco3)c2)SC1=S	-20.7%	-1.4%	-20.7%	-9.9%	-8.5%
O=S(=O)(c1cccc(COc2c(Cl)cccc2Cl)c1)N1CCOCC1	2.3%	-4.4%	4.3%	-10.8%	-12.9%
O=C(NCC1CCCO1)c1c[nH]c2ccc(S(=O)(=O)Nc3cccc(C(F)(F)F)c3)cc2c1=O (stereo unspecified)	x	x	3.7%	3.3%	-1.0%
COc1ccc(N2CCN(C(=O)CCc3c[nH]c4ccccc34)CC2)cc1	0.5%	-0.2%	5.8%	-15.3%	1.1%
Nn1cnn(Cc2ccccc2)c1=S	23.8µM*	0.0%	-13.1%	-8.6%	4.3%
O=C(COC(=O)c1cc(-c2ccco2)nc2ccccc12)NCc1ccccc1	-16.4%	-0.4%	-11.3%	-20.4%	-9.6%
O=C1C(NS(=O)(=O)c2cccs2)=C(N2CCOCC2)C(=O)c2ccccc21	-9.4%	0.4%	-4.4%	-20.8%	-2.1%
Cc1cccc(C(=O)Nc2c(-c3ccc(F)cc3)nc3ccccn23)c1	x	x	7.4%	-1.2%	-3.6%
OCCCNc1cc(-c2ccnc(Nc3cccc(Cl)c3)n2)ccn1	-0.5%	-6.4%	13.5%	u	-13.8%
O=S(c1cc(Cl)cc(Cl)c1O)c1cc(Cl)cc(Cl)c1O	u	x	39.8µM*	x	u
COc1ccc(F)cc1S(=O)(=O)N1CCCN(S(=O)(=O)c2cc(F)ccc2OC)CC1	26.7µM*	-1.6%	-3.6%	-19.3%	-2.7%
COc1ccc(-c2nnc(SCC(=O)Nc3cccc(C(F)(F)F)c3)nc2-c2ccc(OC)cc2)cc1	x	x	-3.8%	-34.8%	-1.0%

Source: PubChem (National Center for Advancing Translational Sciences (NCATS))
